Most compounds without a hit are left out; they make up all but 6.7% or so of the library.
Pf Dd2 growth = inhibitors of Plasmodium falciparum Dd2 growth; P. falciparum Dd2 growth, SYBR Green, 72 h; stronger effect = lower value; activity change, % at 10 µM; 2.3% of 94,000 active; AID 1159554; in the data active = activity change below about -80%; inconclusive = no clear call, values can overlap the other calls
T cruzi growth-1 = T. cruzi proliferation inhibition | T. cruzi beta-gal in NIH3T3, GalScreen luminescence, 90 h | inhibition, % at 8.34 µM | 5.9% of 77,000 active | AID 624255;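 active = mean inhibition above about 93%, with at least 55% of replicates each passing it, limit read from the data, passing the limit was not always enough; inconclusive = only one of those two conditions holds; inactive = neither condition holds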
C diff growth = inhibitors of Clostridium difficile growth. Clostridium difficile clinical isolate growth, OD600, 24 h; stronger effect = lower value. growth activity, negative = inhibition, % at 16 µg/mL (by protocol). 0.25% of 86,000 active;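 active = mean growth activity at or below -80% and every replicate also at or below -80%; inconclusive = mean at or below -80% but some replicate above -80%; inactive = mean growth activity above -80%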;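 also: 0% = DMSO wells and -100% = levofloxacin 16 µg/mL wells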
T cruzi growth-2 = blocks T. cruzi growth in NIH3T3 host cells | inhibition, % at 8.35 µM | shares compounds with T cruzi growth-1 | AID 651739 | T. cruzi beta-gal in NIH3T3, GalScreen luminescence, 90 h | 72% of 5,600 active;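 active = mean replicate inhibition above about 95% and at least 55% of replicates individually reaching it, limit read from the data; inconclusive = only one of the two criteria is met; inactive = neither criterion is met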
T cruzi growth-3 = Trypanosoma cruzi proliferation inhibition; inhibition, % at 2.09 µM; AID 651740; T. cruzi beta-gal in NIH3T3, GalScreen luminescence, 90 h; 21% of 5,600 active; shares compounds with T cruzi growth-1;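 active = mean inhibition above about 95%, with at least 55% of replicates also reaching it, limit read from the data; inconclusive = meets just one of the two conditions; inactive = meets neither condition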;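 also: plate controls were neutral control median for no effect and positive control median for full effect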
3T3 cytotox = kills mouse NIH/3T3 fibroblasts. NIH/3T3 viability, CellTiter-Glo ATP luminescence, 90 h. shares compounds with T cruzi growth-1. 14% of 5,600 active. cytotoxicity (signal decrease), % at 8.35 µM;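 active = mean signal decrease across replicates above about 35% based on untreated-well scatter, with enough replicates individually passing, limit read from the data; inconclusive = no rule stated though some were filed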;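 also: 0% = median of neutral control wells and 100% = median of positive control wells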
NIH3T3 tox 2 = cytotoxicity in mouse NIH/3T3 fibroblasts | shares compounds with T cruzi growth-1 | NIH/3T3 viability, CellTiter-Glo ATP luminescence, 90 h | inhibition, % at 24.9 µM | 56% of 5,600 active;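 active = mean loss of cell viability signal at or above a set limit, and enough replicates individually reaching it; inconclusive = meets only the mean limit or only the replicate share; inactive = meets neither condition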;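 also: 0% = median of neutral control wells and 100% = median of positive control wells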
The depositor's hits bear a star; ? = inconclusive; . = no result given.

SMILES	Pf Dd2 growth	T cruzi growth-1	C diff growth	T cruzi growth-2	T cruzi growth-3	3T3 cytotox	NIH3T3 tox 2
Cc1ccc(S(=O)(=O)N[C@@H]2CC[C@@H](CCNS(=O)(=O)Cc3ccccc3)O[C@@H]2CO)cc1	-6.8	12.5	-2.5	.	.	.	.
Cc1ccc(S(=O)(=O)N2C[C@@H]3N[C@H](C2)[C@@H]3c2ccc(-c3cccc(C)c3)cc2)cc1	-63.3	.	1.3	.	.	.	.
C[C@H]1CN([C@@H](C)CO)C(=O)Cc2cc(NC(=O)Cc3cn(C)c4ccccc34)ccc2O[C@H]1CN(C)S(C)(=O)=O	4.5	-39.9	2.9	.	.	.	.
COc1ccc(CN(C)C[C@@H]2OCCCC[C@@H](C)Oc3ccc(NC(=O)Nc4ccc5c(c4)OCO5)cc3C(=O)N([C@H](C)CO)C[C@@H]2C)cc1	38.1	102.5*	.	111.0*	10.9	11.2	22.6
COc1ccc(NC(=O)N(C)C[C@@H]2Oc3ccc(NS(=O)(=O)c4cn(C)cn4)cc3CC(=O)N([C@H](C)CO)C[C@@H]2C)cc1	-7.0	25.1	-4.2	.	.	.	.
C[C@@H]1CCCCO[C@@H](CN(C)C(=O)Nc2ccccc2)[C@@H](C)CN([C@H](C)CO)C(=O)c2cc(NC(=O)Cc3ccccc3)ccc2O1	-18.8	6.2	.	.	.	.	.
CC(C)CC#Cc1ccc2c(c1)O[C@H](CN(C)Cc1ccc(F)cc1)[C@@H](C)CN([C@H](C)CO)S2(=O)=O	-45.0	49.2	8.8	.	.	.	.
Cc1ccccc1S(=O)(=O)N1CC[C@@H]2[C@@H](CO)N(C)c3ccc(-c4ccccc4)cc3[C@@H]21	-1.5	?	6.2	111.2*	107.9*	22.7	103.9*
C[C@H](CO)N1C[C@H](C)[C@H](CN(C)Cc2ccccc2)Oc2cc(C3=CCCC3)ccc2S1(=O)=O	-30.6	108.0*	7.2	107.6*	51.1	7.3	105.0*
Cc1noc(C)c1S(=O)(=O)Nc1ccc2c(c1)C(=O)N([C@@H](C)CO)C[C@@H](C)[C@H](CN(C)C(=O)Nc1ccc(F)cc1)OCCCC[C@@H](C)O2	-47.0	12.4	8.3	.	.	.	.
CO[C@H]1CN(C)C(=O)c2ccc(NC(=O)C3CCCCC3)cc2OC[C@@H](C)NC[C@@H]1C	.	22.1	.	.	.	.	.
CNC[C@@H]1Oc2ncc(C#CC3(O)CCCC3)cc2C(=O)N([C@@H](C)CO)C[C@H]1C	3.8	.	2.6	.	.	.	.
CO[C@@H]1CN(C)C(=O)c2ccc(NC(=O)C3CC3)cc2OC[C@@H](C)N(C(=O)c2ccccn2)C[C@H]1C	52.0	.	-3.0	.	.	.	.
C[C@H](CO)N1C[C@H](C)[C@H](CN(C)C(=O)Nc2cccc3ccccc23)OCCCC[C@H](C)Oc2ccc(NC(=O)Nc3cccc4ccccc34)cc2C1=O	5.7	27.4	.	.	.	.	.
C[C@H](O)C#Cc1ccc([C@H]2[C@H](CO)N3CCCCN(C(=O)c4cccc(F)c4)C[C@@H]23)cc1	-41.6	100.0*	-0.2	67.0	42.3	18.5	64.5*
COc1ccc2c3c([nH]c2c1)[C@H](CO)N(Cc1ccncc1)CC31CCN(C(=O)c2cccnc2)CC1	-10.6	.	9.4	.	.	.	.
O=S(=O)(c1ccc(F)cc1)N1CCCCN2[C@@H](CO)[C@@H](c3ccc(C#CC4CC4)cc3)[C@@H]2C1	-70.3	85.6	45.9	.	.	.	.
C[C@H](CO)N1C[C@H](C)[C@H](CN(C)C(=O)c2ccc3c(c2)OCO3)Oc2cc(/C=C/c3ccccc3)ccc2S1(=O)=O	-83.5*	105.7*	0.7	104.4*	91.6	19.2	27.2*
CN1C(=O)c2cc(NC(=O)c3ccc(Cl)cc3)ccc2OC[C@H]2O[C@H](CC(=O)NCc3cccc(F)c3)CC[C@H]21	-16.3	100.8*	10.7	67.5	47.0	0.7	14.3
Cc1noc(C)c1NC(=O)N(C)C[C@H]1Oc2ccc(NC(=O)Cc3ccccc3)cc2CC(=O)N([C@@H](C)CO)C[C@@H]1C	-68.0	34.6	0.6	.	.	.	.
COc1cccc(S(=O)(=O)N2C[C@@H]3N[C@H](C2)C3c2ccc(-c3ccccc3OC)cc2)c1 (stereo partly specified)	-34.2	.	11.2	.	.	.	.
CC(=O)N(C)C[C@@H]1Oc2cc(C#CC3CCCCC3)ccc2S(=O)(=O)N([C@H](C)CO)C[C@H]1C	-53.6	?	-15.9	107.6*	93.1	32.4	63.9*
C[C@@H]1CN([C@H](C)CO)S(=O)(=O)c2ccc(-c3ccccc3F)cc2O[C@@H]1CN(C)Cc1ccncc1	3.5	109.9*	-16.9	100.6*	76.7	35.4*	77.1*
CN(C)C(=O)c1cccc(-c2ccc3c(c2)[C@@H]2[C@@H](CCN2S(=O)(=O)c2ccccc2)[C@@H](CO)N3)c1	-6.0	108.1*	6.3	103.5*	?	4.6	21.1
Cc1ccc(S(=O)(=O)N(C)C[C@H]2Oc3cc(Br)ccc3S(=O)(=O)N([C@H](C)CO)C[C@H]2C)cc1	-6.1	66.7	14.3	.	.	.	.
SMILES	Pf Dd2 growth	T cruzi growth-1	C diff growth	T cruzi growth-2	T cruzi growth-3	3T3 cytotox	NIH3T3 tox 2
C[C@@H]1CN([C@@H](C)CO)C(=O)c2cc(NS(=O)(=O)c3ccc(F)cc3)ccc2O[C@@H](C)CCCCO[C@H]1CN(C)S(=O)(=O)c1ccc(Cl)cc1	-50.7	105.7	0.8	.	.	.	.
COc1ccc2c3c(n(C)c2c1)[C@H](CO)N(Cc1nccs1)CC31CCN(C(C)=O)CC1	-1.6	.	8.8	.	.	.	.
CC(=O)N(C)C[C@@H]1Oc2cc(C#CC3CCCCC3)ccc2S(=O)(=O)N([C@@H](C)CO)C[C@H]1C	-52.2	84.2	-21.0	.	.	.	.
CC(C)C#Cc1ccc([C@H]2[C@@H](C#N)N(C(=O)c3cccc(F)c3)[C@@H]2CO)cc1	-35.5	97.8*	0.2	99.4*	107.9*	3.9	38.3
Cc1ccc(S(=O)(=O)N(C)C[C@H]2Oc3cc(C#CC4CCCC4)ccc3S(=O)(=O)N([C@@H](C)CO)C[C@@H]2C)cc1	-64.4	121.2*	14.3	97.2*	108.8*	30.2	43.5*
Cc1ccc(S(=O)(=O)Nc2ccc3c(c2)C(=O)N([C@@H](C)CO)C[C@H](C)[C@@H](CN(C)C(=O)Nc2ccc(C(F)(F)F)cc2)OCCCC[C@@H](C)O3)cc1	-78.9	90.8	-0.6	.	.	.	.
C[C@@H]1CN([C@H](C)CO)C(=O)c2cc(C#Cc3ccccc3F)cnc2O[C@H]1CN(C)C(=O)C1CCC1	-58.8	94.8	-0.1	.	.	.	.
CC=Cc1ccc2n(c1=O)C[C@@H]1[C@@H](CO)[C@H](C(=O)NCC3CC3)N(CCC)[C@H]21 (mixture of isomers)	14.1	.	2.1	.	.	.	.
C[C@@H]1CCCCO[C@@H](CN(C)Cc2ccc(Cl)c(Cl)c2)[C@@H](C)CN([C@@H](C)CO)C(=O)c2cc(NC(=O)Nc3cccc4ccccc34)ccc2O1	-31.6	124.2*	8.4	96.2*	103.5*	-2.8	-2.0
Cc1noc(C)c1S(=O)(=O)Nc1ccc2c(c1)C(=O)N([C@H](C)CO)C[C@@H](C)[C@@H](CN(C)Cc1ccc3c(c1)OCO3)OCCCC[C@H](C)O2	-73.3	104.0*	2.6	110.5*	65.3	9.5	34.2*
CC(C)NC[C@@H]1[C@@H](c2ccc(C3=CCCCC3)cc2)[C@H](CO)N1C(=O)NC(C)C	-48.8	?	21.4	101.5*	78.9	-2.0	105.3*
